pPAFAH FP inh – inhibitors of human plasma PAF acetylhydrolase (pPAFAH); 330,000 compounds, 1.5% hits; recombinant pPAFAH, FP-rhodamine probe fluorescence polarization; inhibition, % at 3.39 µM; AID 463082;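 active = inhibition above the mean inhibition across the screen plus 3 SD, cut at about 25% in these data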;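 note: inhibitors block binding of the rhodamine activity-based probe so polarization drops; 0% = enzyme with DMSO and 100% = wells lacking pPAFAH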
Target sequence (Q13093 whole entry, looked up): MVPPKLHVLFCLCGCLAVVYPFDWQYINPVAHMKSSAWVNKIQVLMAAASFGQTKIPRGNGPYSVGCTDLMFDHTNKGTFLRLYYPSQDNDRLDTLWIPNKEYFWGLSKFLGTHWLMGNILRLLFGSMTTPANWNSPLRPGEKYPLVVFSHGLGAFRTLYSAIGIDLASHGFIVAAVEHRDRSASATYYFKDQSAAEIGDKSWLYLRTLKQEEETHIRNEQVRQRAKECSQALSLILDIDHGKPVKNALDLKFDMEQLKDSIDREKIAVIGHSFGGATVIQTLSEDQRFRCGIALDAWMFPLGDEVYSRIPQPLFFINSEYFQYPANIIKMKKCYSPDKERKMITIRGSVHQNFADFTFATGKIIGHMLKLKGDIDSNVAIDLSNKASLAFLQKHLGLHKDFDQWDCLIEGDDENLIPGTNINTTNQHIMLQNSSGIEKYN
PAFAH1B2 inh – blocks human PAF acetylhydrolase 1b catalytic subunit 2; P68402; 340,000 compounds, 1.2% hits; AID 492953; recombinant PAFAH1B2, FP-rhodamine activity probe, fluorescence polarization; inhibition, % at 3.39 µM;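 active = inhibition above the mean of all tested compounds plus 3 SD, cut at about 24% in these data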;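 note: 0% = enzyme with DMSO and 100% = wells lacking PAFAH1B2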
M18AAP inhibitor – blocks P. falciparum M18 aspartyl aminopeptidase | recombinant PfM18AAP, H-Glu-NHMec fluorogenic cleavage | inhibition, % at 7.35 µM | 290,000 compounds, 1.2% hits | AID 1822;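 active = inhibition above the campaign mean inhibition over all tested compounds plus 3 SD, cut at about 28% in these data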;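 note: 0% = plate median of test compound wells and 100% = 2 mM ZnCl2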
PAFAH1B3 inh – inhibitors of human PAFAH1B3 | recombinant PAFAH1B3, FP-rhodamine probe, fluorescence polarization | inhibition, % at 3.39 µM | 340,000 compounds, 0.28% hits | AID 492972;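 active = inhibition above the screen-wide average of all tested compounds plus 3 SD, cut at about 25% in these data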;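 note: 0% = enzyme with DMSO only and 100% = wells lacking PAFAH1B3 protein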
DSG3 Ab inh – blocks pemphigus antibody binding to human desmoglein-3; P32926; DSG3-coupled beads, scFv-anti-DSG3-GFP binding, flow cytometry; hits give low values; AID 588358; 310,000 compounds, 0.48% hits; binding (percent of control), % at 10 µM;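 active = binding more than 3 SD below its plate's average and above zero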;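 note: hits lower antibody fragment binding to DSG3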
PAFAH2 inh – inhibitors of human PAFAH2; Q99487; recombinant PAFAH2, FP-rhodamine activity probe, fluorescence polarization; inhibition, % at 3.39 µM; 340,000 compounds, 0.99% hits;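 active = inhibition above the mean over all tested compounds plus 3 SD, cut at about 30% in these data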;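 note: inhibitors block probe labeling of enzyme so polarization drops; 0% = enzyme with DMSO and 100% = wells lacking PAFAH2 protein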
pPAFAH confirm – pPAFAH (human) inhibition, confirmed; shares compounds with pPAFAH FP inh; recombinant pPAFAH, FP-Rh probe fluorescence polarization; inhibition, % at 3.39 µM; 2,300 compounds, 72% hits;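 active = mean inhibition of the triplicate above the hit cutoff set for the earlier primary screen, cut at about 25% in these data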;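 note: 0% = enzyme with DMSO and 100% = wells lacking pPAFAH enzyme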
An asterisk follows results filed as active; / = no result shown; ! = not confirmed by another sample. Compounds with a hit are over-represented: about 3.8% of the library has one in this group of screens.

SMILES	pPAFAH FP inh	PAFAH1B2 inh	M18AAP inhibitor	PAFAH1B3 inh	DSG3 Ab inh	PAFAH2 inh	pPAFAH confirm
CCOc1cc(CNCCO)cc(Br)c1OCc1ccc(Cl)cc1Cl	42*	4	0	0	104	-3	30*
CN(C)C1(CNC(=O)c2cccc(S(=O)(=O)NCc3ccccc3)c2)CCCCC1	2	7	/	0	104	2	/
Cc1ccc(S(=O)(=O)N[C@H](C(=O)OCC(=O)N2N=C(c3ccc(Cl)cc3)CC2c2ccco2)C(C)C)cc1 (some centres not stated)	40*	-8	11	0	101	1	9
N#CC(C#N)=C(N)/C(C#N)=C/c1cc(O)c(O)c(O)c1	39*	33*	/	39*	95	35*	60*
N#C/C(=N\Nc1cccc([N+](=O)[O-])c1)C(=O)c1ccc(Br)cc1	60*	14	-4	24	100	35*	61*
CCOc1ccc(N(CC(=O)NCCSCc2ccccc2)S(C)(=O)=O)cc1	17	4	3	-2	120	3	/
CCc1cc(-c2nnn(CCC3COCCO3)c2CC)cc(CC)c1-c1cn(CCc2c[nH]c3ccccc23)nn1 (configuration not stated)	/	/	/	/	97	/	/
CC(C)Cn1c(=O)c(C(=O)NCc2ccccn2)c(O)c2ccccc21	56*	-3	-4	9	/	-4	3
COc1cc([N+](=O)[O-])cc(/C=N/NC(=O)C(C)Nc2cccc3ccccc23)c1O (configuration not stated)	40*	8	9	14	102	2	59*
O=C(N/N=C/c1ccc(Sc2ccccn2)o1)c1cc2ccccc2cc1O	52*	9	9	19	101	0	56*
COCCN(CC1CCCN(C2Cc3ccccc3C2)C1)C(=O)CCSC (configuration not stated)	2	-2	-1	9	103	18	/
COc1ccc2sc(-c3ccc(N(C)C)cc3)c(C#Cc3cncn3C)c2c1	42*	12	/	19	99	6	38*
COc1ccccc1CN1CC(C(=O)NCC2(O)CCCCC2)CCC1=O (configuration not stated)	/	/	/	/	108	/	/
COCC(C)NC(=O)NC(=O)c1ccc(Cl)cc1 (configuration not stated)	-2	1	-4	2	95	6	/
CC(C)(C)OC(=O)NCCCCCNC(=O)c1[nH]cnc1C(=O)NC1CCN(C(=O)OC(C)(C)C)CC1	10	1	/	4	104	0	/
COC(=O)c1c(-c2ccccc2)csc1NC(=O)c1ccco1	1	-3	9	9	98	-5	/
CC(c1ccccc1)C(OC(=O)c1cccc([N+](=O)[O-])c1C(=O)O)c1ccccc1 (configuration not stated)	/	23	/	-2	110	4	/
N=C1c2c(cc(=O)n3c2[nH]c2ccccc23)CN1CCN1CCOCC1	36*	3	10	-2	/	4	23
O=C(CC1Nc2cccc3cccc(c23)NC1=O)Nc1ccc(F)cc1 (configuration not stated)	60*	6	12	7	96	6	7
O=C(COC(=O)c1ccccc1)Nc1ncc([N+](=O)[O-])s1	56*	18	/	26*	87	57*	38*
O=C(O)c1cc(-c2ccc(/C=C3\NC(=O)N(c4ccc(Cl)cc4)C3=O)o2)ccc1Cl	37*	7	-5	11	107	22	23
COc1cc(/C=C2/C(=O)NN(c3ccc(Cl)c(Cl)c3)C2=O)cc([N+](=O)[O-])c1O	52*	31*	14	18	101	36*	33*
Cc1ccc(/C=C2/SC(=S)N(C3CCCCC3)C2=O)o1	37*	-1	24	-3	89	11	11
Cc1ccccc1Oc1ccc(-c2nc(N)nc(N)n2)cc1	39*	1	-8	-1	/	3	22
CCCCCC(=O)OCc1ccc(C2=CC(=O)CC(C)(C)C2=O)cc1	/	/	/	/	99	/	/
SMILES	pPAFAH FP inh	PAFAH1B2 inh	M18AAP inhibitor	PAFAH1B3 inh	DSG3 Ab inh	PAFAH2 inh	pPAFAH confirm
O=S(=O)(Nc1nc2ccccc2nc1Nc1ccc2c(c1)OCCO2)c1cccs1	49*	11	2	2	98	14	49*
Cc1ccc(N(C)C(=O)N2CCN(S(=O)(=O)c3ccc(C)cc3)CC2)cc1	4	1	-7	1	/	0	/
Cc1ccc(C(C)NC(=O)COC(=O)C2=COCCO2)cc1C (configuration not stated)	3	6	/	0	/	11	/
O=C(Nc1ccc(N2CCCC2)cc1)c1cc2ccccc2o1	-17	3	16	6	102	-4	/
C/C(=N\NC(=O)c1cc2ccccc2cc1O)c1ccccn1	48*	5	8	9	120	1	-2
Cc1cccc(Cc2cnc(N3C(=N)SC(C)C3=O)s2)c1 (configuration not stated)	43*	8	0	6	97	2	33*
Nc1scc2c(C(=O)N/N=C/c3ccc(Cl)cc3)nn(-c3ccccc3)c(=O)c12	35*	3	4	10	97	4	11
COC(=O)c1cn(C(=O)c2cc(C)cc(C)c2)c2ccccc12	0	3	-6	1	103	4	/
CCN(CC)S(=O)(=O)c1ccc(SCC(=O)c2c(N)n(C3CC3)c(=O)[nH]c2=O)nc1	/	/	/	/	100	/	/
O=C(/C=C/c1ccccc1)C1C(=O)c2ccccc2C1=O	-6	3	-2	-4	108	-2	/
CN(C)C1(CNC(=O)c2cccc(S(=O)(=O)Nc3ccc(Br)cc3)c2)CCCCC1	43*	4	/	-2	123	-3	42*
O=C(COC(=O)c1ccc2[nH]c3c(c2c1)CCCC3)Nc1ccccc1	43*	3	4	-2	106	77*	41*
CCCCOc1ccc(-c2cc(C(=O)NNC(=S)NCC)c3ccccc3n2)cc1	42*	1	2	12	98	0	51*
O=C(/C(=N/N=C/c1ccc(O)c(O)c1O)c1ccccc1)c1ccccc1	80*	-11	22	-14	77	4	85*
O=C(Nc1nc(-c2ccco2)c(-c2ccco2)s1)c1ccc(F)cc1F	/	1	/	5	95	3	/
COP(=O)(OC)c1nc(-c2cccc3ccccc23)oc1NCCc1ccccc1	38*	3	2	8	100	4	31*
COc1cc(/C=N/NC(=O)C(Cc2c[nH]c3ccccc23)NC(=O)OCc2ccccc2)cc([N+](=O)[O-])c1O (configuration not stated)	46*	43*	7	14	94	26	52*
Nc1ccc2c(c1)-c1ccccc1S(=O)(=O)N2	65*	5	19	21	105	23	8

High-throughput results as filed in PubChem.
